ClpP mod: qHTS Assay for Activators of ClpP | ATP-dependent Clp protease proteolytic subunit (Bacillus subtilis (strain 168)), P80244 | purified B. subtilis ClpP, FRET peptide cleavage, 20 min | Potency, µM (doses to about 57.5 µM), without a hit: at the top dose activity change, negative = active | 340,000 tested, 1.9% active | AID 651965, 2013; active = well fitted falling curve with a large enough effect; inconclusive = small, poorly fitted or top-dose-only effect; inactive = no such curve, though single readings can be large or run the other way; also: potency is read from the fitted curve at half-maximal effect; the source files actives as falling curves though it sought activators and does not explain the sign; nearly all actives have a fitted effect of over 65% in size
Target sequence (P80244 whole entry, looked up): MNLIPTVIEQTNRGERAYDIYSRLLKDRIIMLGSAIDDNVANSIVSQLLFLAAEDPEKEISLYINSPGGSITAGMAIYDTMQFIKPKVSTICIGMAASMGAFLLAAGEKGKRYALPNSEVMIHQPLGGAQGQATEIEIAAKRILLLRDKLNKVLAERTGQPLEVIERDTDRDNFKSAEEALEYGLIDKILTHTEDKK
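Buffer: 100 mM Tris/HCl pH8, 100 mM KCl, 0.05% low protease BSA, 2.5% glycerol, 0.01% Tween-20. ClpP 10 microg/mL final; 20 min RT; delta FRET normalized to ADEP and DMSO controls.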
miR-21 reporter: qHTS Assay for Modulators of miRNAs and/orActivators of miR-21; HeLa miR-21 FLuc reporter, luciferase, 48 h; Potency, µM (titrated, usually from 38.3 µM), for the others: at the highest dose activity change, positive = activation, hits mostly activators; 340,000 tested, under 10 active; AID 2288, 2010;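 also: % of control where 0% means no effect; miR-21 action dims this reporter so a rising signal means less miR-21 action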
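HeLa cells stably expressing CMV-driven firefly luciferase with a downstream miR-21 binding sequence, endogenously expressing miR-21, were treated with titrations (up to about 40uM final) for 48 hours at 37 degree Celsius. Luciferase luminescence was read after lysis.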
TCR activator: Activators of T cell receptors: qHTS campaign. Potency, µM (titrated, usually from 9.22 µM), without a hit: top-dose activation of IL-2 secretion, actives largely listed as activators. 330,000 tested, under 10 active. primary human leukocytes, anti-CD3, IL-2 HTRF, 48 h; also: % of control where 0% means no effect
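1) Mix primary human leukocytes, a-CD3 beads and compound. 2) Incubate 48 hr. 3) Add HTRF IL-2 reagents (a-IL-2-K, a-IL-2-d2).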
Nrf2 ARE act: qHTS of Nrf2 Activators. AID 624171, 2012. 410,000 tested, 0.31% active. Potency, µM (titrated, usually from 46.1 µM), for inactives: at the top dose activation, hits mostly activators. AREc32 ARE-luciferase reporter (MCF7-derived line), luminescence, 24 h; also: potency is read from the fitted curve at half-maximal effect; % of control where 0% means no effect; nearly all actives have a fitted effect of over 65% in size
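Cells of the AREc32 ARE-luciferase line are plated in OPTI-MEM containing 5% FBS and left overnight at 37 deg C. Compounds are pinned in, incubation continues 24 hr, and firefly luciferase signal is then measured.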
A549 viability: Nrf2 qHTS screen for inhibitors: counterscreen for cytotoxicity; A549 ARE-Fluc cells, CellTiter-Fluor viability, 18-24 h; Potency, µM (titrated, usually from 46 µM), without a hit: at the top dose activity change, negative = cytotoxicity, usual class: inhibitors; 390,000 tested, 0.16% active; AID 504648, 2011; also: potency is read from the fitted curve at half-maximal effect; % is scaled to controls: 0 for no effect and ±100 for the full control effect
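Cytotoxicity counterscreen: CellTiter-Fluor fluorescence was measured in A549 ARE_Fluc cells after 18-24 h of compound exposure in a concentration series. The subsequent BugLite luminescent read reports ARE-luciferase activity.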
Nrf2 block: Nrf2 qHTS screen for inhibitors; A549 ARE-Fluc reporter, luciferase luminescence, 18-24 h; Potency, µM (titrated, usually from 46 µM), for inactives: top-dose activity change, negative = inhibition, usual class: inhibitors; 360,000 tested, 2.1% active; also: potency is read from the fitted curve at half-maximal effect; % is scaled to controls: 0 for no effect and ±100 for the full control effect; nearly all actives have a fitted effect of over 60% in size
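Cells were seeded and rested 2 h, then exposed to compounds for 18-24 h. CellTiter-Fluor was read first as a viability measure. BugLite was added 15 min before the final luminescent read of ARE-luciferase activity in A549 cells.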
Starred values were filed as active, the others as inactive; ? = inconclusive; . = no result given; [ ] = another dose, or the depositor's remark. An excerpt weighted towards active compounds, which were near 3.7% of everything screened. Unless noted, calls follow the shape of the dose curve; as a rule, active = well fitted curve in the direction sought with a large enough effect; inconclusive = small, poorly fitted or top-dose-only effect, or another doubt; inactive = no such curve, though single readings can be large; an effect the other way counts as inactive or inconclusive.

SMILES	ClpP mod	miR-21 reporter	TCR activator	Nrf2 ARE act	A549 viability	Nrf2 block
CC(CCc1ccccn1)C(=O)C(C)CCc1ccccn1 (stereo unspecified)	0%	.	-4%	0%	2%	-4%
N#Cc1ccc(Oc2ccc(-c3nc4ccccc4nc3-c3ccccc3)cc2)cc1C#N	?	-5%	-5%[46.1 µM]	2%	-6%	-15%
Cc1ccc(C)c(NC(=O)c2ccc3ccccc3n2)c1	35µM*	-58%	7%	6%	-6%	.
COc1ccc(-c2nnc(SCC(=O)Nc3ccc(F)cc3)s2)cc1	14µM*	-30%	.	-3%	-2%	.
CN(C)c1ccc(CNC(=O)/C=C/[C@H]2O[C@@H](n3ccc(=O)[nH]c3=O)[C@H](O)[C@@H]2O)cc1	2%	.	.	0%	.	.
COc1ccc(NC(=O)N2CCC(C(=O)c3ccc(F)cc3)CC2)cc1	1%	-15%	-2%	0%	10%	-15%
COc1cc2cc(C(c3nnnn3C3CCCC3)N3CCCCCC3)c(=O)[nH]c2cc1OC (stereo unspecified)	?	-1%	1%	0%	-19%	0%
O=c1[nH]c(CN2CCN(c3ncccn3)CC2)nc2c(Br)cc(Br)cc12	.	0%	5%	0%	-1%	-4%
O=c1c(Cl)c(O)c2cccc3c4ccccc4n1c23	14µM*	-1%	4%	0%	-1%	0%
CCc1c(C)sc2c1CCN(Cc1cccc(F)c1)C2c1ccccc1 (stereo unspecified)	?	?	.	0%	?	.
Cc1cc(N2CCOCC2)nc2ccccc12	25µM*	-34%	-6%[46.1 µM]	3%	1%	?
Nc1ncnc2c1ncn2[C@@H]1O[C@H](CNCc2c(OCc3ccccc3F)ccc3ccccc23)[C@@H](O)[C@H]1O	-1%	.	-2%	7%	?	-21%
Cc1ccc(Oc2ccc(/C=N/O)cn2)cc1	16µM*	-49%	-2%	5%	-1%	28%
CCSC1=NC2(CCN(C(=O)NC3CCCCC3)CC2)N=C1c1ccc(C)c(C)c1	1%	-8%	.	-1%	1%	?
COc1ccc(-n2cnnc2SCc2ncc(-c3ccccc3)o2)cc1	1%	-10%	.	1%	2%	?
CC(C)Cn1cc(NC(=O)Nc2cccc(C(F)(F)F)c2)c2ccccc2c1=O	-10%	?	.	2%	-20%	23µM*
CC(C)CN1C(=O)c2ccc(NC(=O)c3ccccc3F)cc2C1=O	32µM*	-12%	4%	0%	-6%	14%
CCN(c1ccccc1)S(=O)(=O)c1ccc(Cl)c(C(=O)Nc2ccncc2)c1	-2%	.	.	5%	.	.
Cc1ccc(NC(=O)CCC(=O)c2ccc(F)cc2)cc1Cl	25µM*	-2%	-3%	0%	-1%	8%
CCN(CC)CCCNC(=O)c1ccc(Cn2c(=O)[nH]c3cc(OC)c(OC)cc3c2=O)cc1	4%	8%	.	0%	0%	8%[9.27 µM]
COc1ccc(C(=O)NNC(=O)C(=O)Nc2ccc(C)c(Cl)c2)cc1	3%	0%	2%	0%	?	5.8µM*
Cc1cccc(NC(=O)Cn2c(=O)ccc3cc(S(=O)(=O)N4CCCC4)ccc32)c1C	2%	1%	.	-1%	2%	.
CC(C)CNC(=O)COC(=O)C1c2ccccc2Oc2ccccc21	-1%	4%	-5%	0%	1%	2%
CC#CCN1c2ccccc2[C@]23C[C@@H](C(=O)OC)N(C(=O)c4cc(C)oc4C)C2=NC(C(=O)OC)=C(C(=O)OC)[C@H]13	0%	?	5%	0%	-15%	16µM*
CCN(CC(=O)NCc1ccc(F)cc1)Cc1nc2cc(Cl)ccc2c(=O)[nH]1	7.1µM*	4%	-3%	3%	0%	-3%
Cc1ccccc1NC(=O)c1oc2c(c1C)-c1nn(Cc3cccc(Cl)c3)cc1CC2	-13%	-2%	.	-1%	9%	0%

Bioassay records (PubChem BioAssay)
